Source: PubChem (National Center for Advancing Translational Sciences (NCATS))
JMJD2A Tudor – blocks the human JMJD2A Tudor domain; Potency, µM (highest dose often 114 µM), usual class: inhibitors; AID 504339; O75164; 390,000 tested, 4.4% active; AlphaScreen JMJD2A-Tudor / H3K4me3 peptide binding; further: nearly all actives have a fitted effect of over 50% in size
G9a block – G9a (human) methyltransferase inhibition; Q96KQ7; G9a H3K9 monomethylation, AlphaScreen, 2 h; Potency, µM (series often up to 102 µM), actives largely listed as inhibitors; 350,000 tested, 8.8% active; further: nearly all actives have a fitted effect of over 75% in size
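G9a (20 nM) was preincubated 15 min with compound, then reacted 2 h at room temperature with 500 nM biotin-H3K9 peptide and 20 µM SAM. Monomethyl-H3K9 detected by AlphaScreen using anti-H3K9me1 antibody.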
Six1-Eya2 blk – blocks human Six1 binding to Eya2; Q15475+O00167; AlphaScreen GST-Six1/His-Eya2 binding, biochemical; hits give low values; activity change, % (concentration not given with the values); 360,000 tested, 0.56% active; AID 651725; in the data active means activity change below about -65%; inconclusive means mostly about -30% to -63%
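AlphaScreen luminescence read after one hour at 37 °C in darkness. Pin-transferred compounds met GST-Six1 and His-Eya2 protein (5X stock 250 nM/500 nM) plus glutathione donor and Ni-chelate acceptor beads (5X, 50 ug/mL).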
CtBP-E1A inh – inhibitors of CtBP/E1A interaction; AlphaScreen GST-E1A/His-CtBP binding, 1536-well; hits give low values; activity change, % (test concentration not listed); 340,000 tested, 0.49% active; AID 651724; in the data active means activity change below about -65%; inconclusive means mostly about -30% to -63%
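GST-E1A and His-tagged CtBP (125 nM each as 5X stock) were preincubated with pin-transferred compound for 2 h at 37 °C in the dark, then glutathione donor and nickel acceptor beads were added for 1 h before AlphaScreen reading.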
BAZ2B inh – BAZ2B (human) inhibition; 360,000 tested, 4.4% active; AID 504333; AlphaScreen BAZ2B-H3K14Ac peptide displacement; Potency, µM (series often up to 114 µM), hits mostly inhibitors; further: nearly all actives have a fitted effect of over 60% in size
Target sequence (Q9UIF8 whole entry, looked up): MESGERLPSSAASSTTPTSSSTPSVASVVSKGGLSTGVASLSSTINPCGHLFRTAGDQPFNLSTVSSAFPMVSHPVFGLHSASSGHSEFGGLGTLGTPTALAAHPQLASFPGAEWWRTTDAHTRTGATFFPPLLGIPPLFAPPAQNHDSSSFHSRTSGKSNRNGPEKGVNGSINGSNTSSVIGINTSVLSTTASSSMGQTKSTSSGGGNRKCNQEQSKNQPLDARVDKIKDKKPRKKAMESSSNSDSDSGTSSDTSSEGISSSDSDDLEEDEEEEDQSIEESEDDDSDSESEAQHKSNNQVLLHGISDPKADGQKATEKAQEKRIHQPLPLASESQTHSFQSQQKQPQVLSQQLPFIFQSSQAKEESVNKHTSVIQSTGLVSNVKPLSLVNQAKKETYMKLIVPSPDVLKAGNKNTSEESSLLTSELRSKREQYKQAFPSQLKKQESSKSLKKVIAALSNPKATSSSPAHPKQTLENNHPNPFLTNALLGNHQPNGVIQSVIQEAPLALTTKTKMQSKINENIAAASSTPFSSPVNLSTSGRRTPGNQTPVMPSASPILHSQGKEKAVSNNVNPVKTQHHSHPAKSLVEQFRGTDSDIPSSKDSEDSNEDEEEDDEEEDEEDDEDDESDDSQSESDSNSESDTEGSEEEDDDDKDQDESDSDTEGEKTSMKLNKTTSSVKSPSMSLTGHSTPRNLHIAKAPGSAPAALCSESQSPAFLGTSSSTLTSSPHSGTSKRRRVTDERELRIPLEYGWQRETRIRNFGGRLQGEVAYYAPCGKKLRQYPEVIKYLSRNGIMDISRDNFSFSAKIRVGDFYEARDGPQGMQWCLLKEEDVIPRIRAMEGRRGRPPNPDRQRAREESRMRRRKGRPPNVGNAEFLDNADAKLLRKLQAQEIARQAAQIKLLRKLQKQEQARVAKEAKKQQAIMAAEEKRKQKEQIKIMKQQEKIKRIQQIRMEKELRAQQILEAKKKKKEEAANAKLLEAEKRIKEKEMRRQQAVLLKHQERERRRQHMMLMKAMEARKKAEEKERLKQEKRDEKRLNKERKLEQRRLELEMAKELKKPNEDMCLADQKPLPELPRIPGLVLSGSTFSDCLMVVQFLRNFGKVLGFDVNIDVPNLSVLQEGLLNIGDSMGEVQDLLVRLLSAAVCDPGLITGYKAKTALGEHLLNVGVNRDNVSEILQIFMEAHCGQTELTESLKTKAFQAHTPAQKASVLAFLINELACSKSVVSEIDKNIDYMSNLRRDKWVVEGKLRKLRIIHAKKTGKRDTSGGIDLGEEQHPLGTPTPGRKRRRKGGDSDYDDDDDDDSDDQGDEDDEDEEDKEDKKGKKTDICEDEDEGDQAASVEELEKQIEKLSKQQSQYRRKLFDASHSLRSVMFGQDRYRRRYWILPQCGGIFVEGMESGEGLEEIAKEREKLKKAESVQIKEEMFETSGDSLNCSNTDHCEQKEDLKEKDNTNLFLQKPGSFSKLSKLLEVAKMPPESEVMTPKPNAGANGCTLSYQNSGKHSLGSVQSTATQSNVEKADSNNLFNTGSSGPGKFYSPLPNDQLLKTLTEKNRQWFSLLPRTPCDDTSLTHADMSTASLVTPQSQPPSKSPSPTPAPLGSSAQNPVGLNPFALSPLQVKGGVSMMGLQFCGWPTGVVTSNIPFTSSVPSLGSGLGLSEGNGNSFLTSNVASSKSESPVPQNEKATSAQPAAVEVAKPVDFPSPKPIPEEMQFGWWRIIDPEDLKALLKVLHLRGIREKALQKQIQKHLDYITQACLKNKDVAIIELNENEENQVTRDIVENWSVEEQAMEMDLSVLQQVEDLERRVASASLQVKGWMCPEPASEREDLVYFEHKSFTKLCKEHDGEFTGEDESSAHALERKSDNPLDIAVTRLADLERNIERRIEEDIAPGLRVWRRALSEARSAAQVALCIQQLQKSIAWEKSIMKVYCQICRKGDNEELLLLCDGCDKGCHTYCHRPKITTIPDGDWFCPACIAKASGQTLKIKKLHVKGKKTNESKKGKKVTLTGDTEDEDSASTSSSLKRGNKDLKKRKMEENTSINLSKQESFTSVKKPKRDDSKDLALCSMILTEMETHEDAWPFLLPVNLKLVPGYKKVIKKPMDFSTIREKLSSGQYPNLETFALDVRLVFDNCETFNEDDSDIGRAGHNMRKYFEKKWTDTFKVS
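AlphaScreen displacement: compounds (up to 110uM) incubated 30 min at room temperature with a preformed 50 nM BAZ2B/50 nM biotinylated H3K14Ac peptide complex in PBS pH 7.4 with Tween-20. Donor and acceptor beads at 10 ug/mL final added, 20 min light-protected before reading.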
HP1b chromo inh – blocks HP1-beta chromodomain binding to methylated histone tails | P83916 | AlphaScreen HP1-beta / biotin-H3K9me3 peptide binding | Potency, µM (highest dose often 114 µM), actives largely listed as inhibitors | 390,000 tested, 0.56% active | AID 540317; further: nearly all actives have a fitted effect of over 70% in size
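AlphaScreen: HP1-beta (50 nM) preformed 30 min with biotin-H3(1-18)K9me3 peptide (50 nM) in PBS pH 7.4, 0.01% Tween-20. Compound added for 30 min at RT, then streptavidin donor/nickel chelate acceptor beads (10 ug/mL) for 30 min.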
Each line names hits and unclear results; the compound was inactive in the other large screens. A selection: hits, their analogues and other compounds. The true share with any hit is near 10%. Unless noted, the call rests on the fitted dose curve; in most records, active means well fitted inhibition curve with a large enough effect; inconclusive means small, poorly fitted or top-dose-only effect; inactive means no such curve, though single readings can be large or run the other way.

CCOC(=O)c1c(S(=O)(=O)N2CCC(C(=O)Nc3ccc(C)c(Cl)c3)CC2)c(C)n(C)c1C	none (no result: Six1-Eya2 blk, CtBP-E1A inh)
CC1=C(C(=O)Nc2ccc(C)cc2C)C(c2ccc(Cl)cc2)n2nc(C(=O)OC(C)C)nc2N1 (centres undefined)	G9a block 45µM
O=c1c2ccccc2sn1-c1cc(S(=O)(=O)N2CCOCC2)ccc1N1CCCCC1	JMJD2A Tudor 12.6µM, HP1b chromo inh inconclusive (no result: G9a block, Six1-Eya2 blk, CtBP-E1A inh, BAZ2B inh)
COc1cc(/C=C2\C(=N)N3N=C(S(C)(=O)=O)SC3=NC2=O)ccc1OS(=O)(=O)c1ccc(C)cc1	JMJD2A Tudor 56µM, BAZ2B inh 50µM (no result: CtBP-E1A inh)
O=C(NCC1CCCO1)c1ccc(COc2ccc(F)cc2)o1 (centres undefined)	none
CCN(Cc1nc(-c2ccccc2)no1)C(=O)c1ccco1	none
COc1ccc(-n2c(=S)[nH]c3cc(C(=O)NCCCN4CCCC4=O)ccc3c2=O)c(OC)c1	JMJD2A Tudor 14.1µM, G9a block 31.6µM
COc1cc(/C=C(\C#N)C(=O)NC2CCCCC2)ccc1OCc1ccc(C(=O)O)cc1	Six1-Eya2 blk inconclusive, CtBP-E1A inh -93.4
COc1ccc(N2COC3c4cccc5cccc(c45)C32)cc1 (centres undefined)	JMJD2A Tudor 63µM, G9a block inconclusive, Six1-Eya2 blk inconclusive, BAZ2B inh 45µM
Oc1cccc(C(O)CNCc2ccc(OCc3ccc(Cl)cc3Cl)cc2)c1 (centres undefined)	JMJD2A Tudor inconclusive
CCOC(=O)C1=C(C)N(C)C(=O)C1CC(=O)O (centres undefined)	JMJD2A Tudor 56µM
O=[N+]([O-])c1ccccc1N/N=C1\CC2CC=CC12 (centres undefined)	JMJD2A Tudor 40µM, G9a block 11µM, Six1-Eya2 blk inconclusive, BAZ2B inh 13µM, HP1b chromo inh 18µM (no result: CtBP-E1A inh)
CCOc1ccc(CNC(=O)C2Cc3ccccc3N2C(=O)CC)cc1 (centres undefined)	none (no result: Six1-Eya2 blk, CtBP-E1A inh)
Cc1ccc(CNC(=O)c2nnc(Cc3cccc(F)c3)o2)cc1	none (no result: Six1-Eya2 blk, CtBP-E1A inh)
CCOc1cc(/C=C2\C(=O)ON=C2c2ccccc2)cc(Br)c1O	JMJD2A Tudor 25µM, G9a block 25µM, BAZ2B inh 28µM, HP1b chromo inh inconclusive
CSc1nc(=S)cc(C)[nH]1	JMJD2A Tudor 25.1µM, HP1b chromo inh inconclusive (no result: G9a block)
COC(=O)c1cc(NC(=O)Cc2ccc(OC)c(OC)c2)cc(C(=O)OC)c1	JMJD2A Tudor 45µM
CC(=O)N1CCN(CCS(=O)(=O)c2cc(Cl)ccc2Cl)CC1	none (no result: G9a block, BAZ2B inh)
FC(F)(F)c1cccc(N2CCN(c3ncnc4c3nc3n4CCCC3)CC2)c1	none (no result: Six1-Eya2 blk, CtBP-E1A inh)
CC(C)NC(=O)N(C)C[C@@H]1Oc2c(NC(=O)C3CCOCC3)cccc2C(=O)N([C@@H](C)CO)C[C@H]1C	none (no result: G9a block, BAZ2B inh)
Cc1ccc(C(C)C)cc1S(=O)(=O)Nc1cccnc1	none (no result: G9a block)
COc1cc(CNc2ccc3[nH]c(=O)[nH]c3c2)ccc1OCc1ccc(Cl)cc1	none (no result: G9a block)
COCCN(C(=O)c1cc(OC)c(OC)c(OC)c1)c1c(N)n(Cc2ccccc2)c(=O)[nH]c1=O	none
CCN1/C(=C/C(=O)c2ccco2)Sc2ccccc21	G9a block inconclusive, BAZ2B inh inconclusive
O=C1CCc2cc(S(=O)(=O)NCc3ccccc3)ccc2N1	none (no result: G9a block, Six1-Eya2 blk, CtBP-E1A inh, BAZ2B inh, HP1b chromo inh)
Cc1ccc(N/N=C(\C#N)C(N)=S)cc1C	JMJD2A Tudor inconclusive, G9a block 2.82µM, BAZ2B inh 44.7µM (no result: CtBP-E1A inh)
CCOc1ccc(/C=N/NC(=O)c2cc(-c3ccco3)nc3ccccc23)cc1	none
CCOc1ccc(NC(=O)CN(C)C(=O)c2cc(C)on2)cc1OCC	G9a block inconclusive
COc1ccc(OC)c(NC(=O)c2cc3sccc3n2C)c1	JMJD2A Tudor inconclusive, G9a block 50µM, BAZ2B inh inconclusive
NC(N)=NS(=O)(=O)c1ccc(NC(=S)NC(=O)c2ccccc2)cc1	none (no result: G9a block)
Cc1nnc(SCC(=O)NCc2ccco2)[nH]c1=O	G9a block 50µM
O=C(CSc1cccc2cccnc12)OCC(=O)c1ccccc1	JMJD2A Tudor 35µM, Six1-Eya2 blk -88, CtBP-E1A inh -93
O=C(Cn1ccc([N+](=O)[O-])n1)Nc1nc2ccccc2s1	none
COC(=O)c1[nH]c2ccc(C)cc2c1NC(=O)Nc1ccccc1OC	G9a block 40µM
COc1ccc(-c2cc(C(F)(F)F)nc(S(C)(=O)=O)n2)cc1	none
Nn1cnnc1N/N=C/c1ccc(Cl)c([N+](=O)[O-])c1	JMJD2A Tudor inconclusive, G9a block 45µM, CtBP-E1A inh inconclusive
COc1cc(CN2CCN(c3ncccn3)CC2)cc(OC)c1	none (no result: G9a block, CtBP-E1A inh)
O=C(c1cc([N+](=O)[O-])ccc1Cl)N1CCN(c2ccc(F)cc2)CC1	G9a block 45µM (no result: CtBP-E1A inh)
CN(Cc1ccccn1)C(=O)CC1C(=O)NCCN1Cc1cccc(Oc2ccccc2)c1 (centres undefined)	G9a block 44.7µM
COCCNC(=O)c1nn(-c2ccc(C)cc2)c(=O)c2c1c1ccccc1n2C	none (no result: Six1-Eya2 blk, CtBP-E1A inh, BAZ2B inh)
Cc1nn(C)c(Oc2cccc(Cl)c2)c1C#N	JMJD2A Tudor 20µM (no result: CtBP-E1A inh)
S=C(NC1CCCCC1)N1CCn2cccc2C1c1cccnc1 (centres undefined)	G9a block 71µM, BAZ2B inh inconclusive
c1ccc(CSc2nnc(-c3ccccc3)c(-c3ccccc3)n2)cc1	none (no result: G9a block, BAZ2B inh)
CCOc1cccc(-c2cc(C(=O)Nc3ccon3)c3ccccc3n2)c1	G9a block 20µM
